In all, about 2,300 compounds went through this assay and about 1,200 (52%) were called active. Another 34% or so got no clear call; they are omitted. So high a share suggests a set chosen from earlier hits. Some of the results follow. A number with no mark means an inactive call. Calls follow the shape of the dose curve; as a rule, active = well fitted inhibition curve with a large enough effect; inconclusive = small, poorly fitted or top-dose-only effect, or effect the other way; inactive = no such curve, though single readings can be large or run the other way.
% is scaled to controls: 0 for no effect and ±100 for the full control effect; potency is read from the fitted curve at half-maximal effect.

This experiment can be described thus: Confirmation screen for delayed death inhibitors of the malarial parasite plastid, 48 hour incubation. Also: nearly all actives have a fitted effect of over 65% in size. The following applies: P. falciparum-infected erythrocytes, luciferase growth; series mostly up to 28.7 µM; activity change, negative = inhibition: at the top concentration. The essentials:
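Erythrocytes infected with luciferase-expressing P. falciparum (2% hematocrit, 0.1% parasitemia) incubated with compounds 48 hours at 37 C, 5% CO2, in RPMI/Albumax. Growth inhibition scored as reduced luminescence after detection reagent.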
As for `Cc1ccc(C)c(C(=O)CN2C3=NCCCN3c3ccccc32)c1`, the Potency is 12.6 µM (active). Consider `Cn1cc([N+](=O)[O-])c(C(=O)Nc2ccc(C3CCCCC3)cc2)n1`, for which the “activity change, negative = inhibition” value was -26.5%. Consider `COc1ccc(OC)c(-c2nc(C(=O)NC3CCN(Cc4ccccc4)CC3)cc3c2[nH]c2ccccc23)c1`, for which the Potency was 4.47 µM (active).

Take `CSc1ccccc1OCc1cc(C(=O)N2C[C@H]3CC[C@H]2C3)no1`: the “activity change, negative = inhibition” value is -29.5%.

Take `COC(=O)c1c(-n2c(C)cc(C=O)c2C)sc2c1CCCC2`: the Potency is 14.1 µM (active). With `CCCc1nnc(NC(=O)CCC(=O)N2CCN(Cc3ccc(Cl)cc3)CC2)s1`, the Potency was 12.6 µM (active). The same measure, in the same setting: next, `O=C1/C(=C/c2ccc(Cl)cc2)SC(=S)N1CCC(=O)N1CCCCC1CCO` (stereo not given): 15.8 µM (active); `CCOC(=O)C1CCCN(Cc2ccc(OCc3ccccc3)c(OC)c2)C1` (stereo not given): 14.1 µM (active); `C/C(=C\C(=O)c1ccncc1)Nc1ccccc1O`: 14.1 µM (active). For `O=C(C[n+]1cc(Br)cc2ccccc21)c1ccccc1`, the Potency was 10 µM (active). Still for that read-out and setting: the same measure for `CCN(CC)C(=O)C1CCCN(C(=O)c2cc(COc3ccc4ncccc4c3)on2)C1` (stereo not given): 11.2 µM (active); for `O=C(NC12CC3CC(CC(C3)C1)C2)c1ccc([N+](=O)[O-])o1`: 6.31 µM (active). As for `Cc1sc2nc[nH]c(=O)c2c1-c1ccc(Cl)cc1`, the “activity change, negative = inhibition” value was -18.2%. For `Cc1cc(=O)n2nc(N3CCCC(C(=O)NCc4ccc(Cl)cc4)C3)sc2n1` (stereo not given), the Potency was 12.6 µM (active). Take `O=c1c(Cl)cc(Cl)nn1-c1ccccc1`: the Potency is 12.6 µM (active). As for `CCCCCCn1ccc(=N)cc1`, the Potency is 7.08 µM (active). As for `COc1cccc(NC(=O)[C@H](Cc2c[nH]c3ccccc23)NC(=O)[C@@H]2Cc3ccccc3CN2)c1`, the Potency was 14.1 µM (active). On to `C/C(=N\NC(=S)NCC(C)(C)C)c1cc(F)cc(F)c1O`, for which the Potency is 11.2 µM (active).

As for `Cc1ccc(S(=O)(=O)Nc2cc(=O)[nH]c(SCc3ccc(Cl)cc3)n2)cc1`, the Potency was 11.2 µM (active). With `Cc1cccc(-n2c(C)cc(/C=N\NC(=O)c3cccs3)c2C)c1`, the Potency was 11.2 µM (active). Same read-out and setting: the same measure for `CCc1ccc(/C=N/n2c(C)cc(C)c(C#N)c2=O)cc1`: 6.31 µM (active). Take `COc1cccc(C2=CC(=O)C[C@H](c3ccc(F)cc3)C2)c1OC`: the “activity change, negative = inhibition” value was -27.1%. `O=C(c1ccc(Br)o1)N1CCN(c2ccc3nnc(-c4ccccc4)n3n2)CC1`: the Potency was 12.6 µM (active). On the same count and under the same terms, next, `CCCc1c(NC(=O)Nc2ccc(F)cc2)cnn1-c1ccc(Cl)cc1`: 12.6 µM (active); `COC(=O)C1=CN(Cc2ccc(F)cc2)C=C(C(=O)OC)C1c1ccc(O)c(OC)c1`: 11.2 µM (active).

For `O=C(/C=C/c1cccs1)Nc1sc2c(c1C(=O)O)CCCC2`, the “activity change, negative = inhibition” value was -4.46%. On the same count and under the same terms, the same measure for `COc1ccccc1NC(=O)c1ccc(S(=O)(=O)NCc2ccco2)cc1`: -9.3%.

Turning to `Cc1c(C(=O)N2CCC(n3nccc3NC(=O)C3CC3)CC2)[nH]c2ccc(Cl)cc12`, the Potency was 11.2 µM (active).

For `COc1cc(/C=C(/C#N)C(=O)NCc2ccccc2)cc(OC)c1OC`, the Potency was 14.1 µM (active). Same read-out and setting: next, `Brc1ccc(/C=N/Nc2ncnc3c2cnn3Cc2ccccc2)cc1`: 3.98 µM (active); `CCCCC1(c2ccc(F)cc2)NC(=O)N(CC(=O)N2CCN(C(=O)c3ccco3)CC2)C1=O` (stereo not given): 14.1 µM (active). Still for that read-out and setting: next, `COc1ccc2nc3oc(C(=O)NCc4cccs4)cc3cc2c1`: 3.55 µM (active). Take `COC(=O)[C@]1(CC(C)C)N[C@H](c2ccc(-c3ccc(F)cc3)c(OC)c2)[C@@H]2C(=O)N(C)C(=O)[C@@H]21`: the Potency is 6.31 µM (active). Still for that read-out and setting: the same measure for `CN1CC2=Cc3ccccc3OC23Oc2ccccc2C=C3C1`: 3.98 µM (active). Consider `O=C(Nc1ccccc1F)c1ccc(CN2CCN(c3ccccc3)CC2)cc1`, for which the “activity change, negative = inhibition” value was -34.1%.

As to `CSCCC(NC(=O)c1ccccc1Cl)C(=O)N1CCN(C(c2ccccc2)c2ccccc2)CC1` (stereo not given), the Potency was 3.98 µM (active).

As for `COC(=O)COc1ccc(S(=O)(=O)NCCC2=CCCCC2)cc1Cl`, the “activity change, negative = inhibition” value was -21.8%. As to `COc1cccc(NC(=O)c2nc(S(C)(=O)=O)ncc2Cl)c1`, the “activity change, negative = inhibition” value is -26.2%. As for `CCC(=O)N1CCN(c2ccc(NC(=O)c3ccc([N+](=O)[O-])o3)cc2Cl)CC1`, the Potency is 12.6 µM (active).

In the case of `COc1ccccc1CNC(=O)CN1C(=O)NC(c2ccccc2)(c2ccc(C)c(C)c2)C1=O` (stereo not given), the Potency was 12.6 µM (active). The same measure, in the same setting: next, `CCOc1ccc(S(=O)(=O)Nc2cc(S(=O)(=O)N(CC)CC)ccc2N2CCCC2)cc1`: 2.51 µM (active); `COc1ccc(N2CCc3c(C)nc4c(OC)cc(OC)cc4c32)c(OC)c1`: 11.2 µM (active). Still for that read-out and setting: the same measure for `CN1C(=O)C(C)(C)c2cc(S(=O)(=O)NCC3CCC(C(=O)NCc4ccc(F)cc4)CC3)ccc21` (stereo not given): 15.8 µM (active).

Turning to `CCOC(=O)c1c(C)c(-c2ccccc2)n(CC(=O)NCCCN(CC)CC)c1C`, the Potency is 12.6 µM (active).

Turning to `C=CCNC(=O)c1onc(CSc2cccc(Cl)c2)c1C(=O)O`, the “activity change, negative = inhibition” value is 6.09%. Turning to `O=C(CCN1C(=O)/C(=C/c2ccccc2)SC1=S)NCCc1ccc(O)cc1`, the “activity change, negative = inhibition” value was -6.1%. In the case of `COc1ccc(-c2cc(C(=O)N/N=C/c3sccc3C)c3ccccc3n2)c(OC)c1`, the Potency was 12.6 µM (active). As to `CCOc1ccc(N(C)C(=O)CCc2nnc3ccc(N4CCCCC4)nn23)cc1`, the Potency is 11.2 µM (active). Still for that read-out and setting: the same measure for `COCCN(C(=S)Nc1ccc(OC)c(Cl)c1)C1CCN(C(C)C)CC1`: 14.1 µM (active). On to `O=C(NNc1nc(-c2ccccc2)cs1)c1ccco1`, for which the Potency is 2.24 µM (active).

The values above are taken from PubChem BioAssay AID504850 (National Center for Advancing Translational Sciences (NCATS), 2011).
